Results: PubChem BioAssay
Calls of active or inactive are those of the source.

What was measured:
[1] = binders of probe aFSTL3 on microarray, primary screen, stem cell growth factor project, biochemical, small-molecule microarray, fluorescence 635/667 (AID 1064); details: higher = more signal;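 also: measures binding of the biotinylated anti-FSTL3 antibody to printed compounds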
[2] = binders from COS7 lysate, DM2A8 probe, primary screen, torsin A project, cell lysate, small-molecule microarray, fluorescence 635/667 (AID 1065); details: higher = more signal, COS7 lysate expressing mutant human TOR1A
[3] = binders of probe aFGF2 on microarray, primary screen, stem cell growth factor project, biochemical, small-molecule microarray, fluorescence 635/667 (AID 1067); details: higher = more signal;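 also: measures binding of biotinylated aFGF2 protein to printed compounds on slides; z-score merges feature fluorescence and signal-to-noise across triplicate slides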
[4] = binders of probe aFGF10 on microarray, primary screen, stem cell growth factor project, biochemical, small-molecule microarray, fluorescence 635/667 (AID 1071); details: higher = more signal;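 also: score merges 667 nm spot intensity and signal to noise from triplicate slides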
[5] = target: Neurogenic locus notch homolog protein 2 (Homo sapiens) (UniProt Q04721); test: Notch2 binders on small-molecule microarrays, primary screen, biochemical, small-molecule microarray, 635 nm fluorescence, stem cell growth factors (AID 1073); details: Notch2 binding, higher = more signal
[6] = target: Pro-neuregulin-1, membrane-bound isoform (Homo sapiens) (UniProt Q02297); test: NRG1 binders on small-molecule microarrays, primary screen, psychiatric disease protein project, biochemical, small-molecule microarray, fluorescence 635/667 (AID 1075); details: NRG1 binding, 635 nm fluorescence, higher = more signal;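 also: score combines 667 nm spot fluorescence with signal to noise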
Pro-neuregulin-1, membrane-bound isoform (Homo sapiens), sequence (Q02297 whole entry, looked up, the tested form may be a part, canonical isoform): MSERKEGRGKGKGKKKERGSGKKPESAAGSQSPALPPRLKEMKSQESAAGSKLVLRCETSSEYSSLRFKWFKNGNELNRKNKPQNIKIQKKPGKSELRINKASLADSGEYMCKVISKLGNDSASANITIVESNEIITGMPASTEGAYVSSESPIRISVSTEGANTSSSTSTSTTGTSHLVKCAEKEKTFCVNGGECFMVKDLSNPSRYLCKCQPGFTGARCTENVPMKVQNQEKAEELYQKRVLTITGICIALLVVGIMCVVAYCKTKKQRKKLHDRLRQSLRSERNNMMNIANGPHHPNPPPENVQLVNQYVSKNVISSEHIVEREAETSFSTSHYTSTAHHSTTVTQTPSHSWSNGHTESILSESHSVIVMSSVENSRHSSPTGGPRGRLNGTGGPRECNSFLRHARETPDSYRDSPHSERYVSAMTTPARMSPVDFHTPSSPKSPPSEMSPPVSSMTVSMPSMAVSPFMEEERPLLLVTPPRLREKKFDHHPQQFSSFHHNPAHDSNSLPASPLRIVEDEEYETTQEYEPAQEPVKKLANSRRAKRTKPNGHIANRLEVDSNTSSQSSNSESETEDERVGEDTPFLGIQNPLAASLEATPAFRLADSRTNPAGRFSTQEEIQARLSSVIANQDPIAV

[7] = system: Neuregulin-1 EGF-like domain; test: binders of neuregulin-1 EGF-like domain, primary screen, biochemical, small-molecule microarray, 635 nm fluorescence (AID 1081); details: small-molecule microarray binding, higher = more signal;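 also: binding of the protein to compounds printed on small-molecule microarray slides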
[8] = FRG1 promoter luciferase signal modulators, primary screen, FRG1 inhibition for FSHD, cell-based, C2C12 myotubes, firefly/Renilla luciferase, luminescence (AID 1084); details: higher = more signal, called active from +8 up or from −8 down
[9] = binders of probe aFST on microarray, primary screen, stem cell growth factor project, biochemical, small-molecule microarray, fluorescence 635/667 (AID 1086); details: higher = more signal;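 also: score merges 667 nm fluorescence with signal-to-noise of each printed compound spot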
[10] = binders of probe aHhip on microarray, primary screen, stem cell growth factor project, biochemical, small-molecule microarray, fluorescence 635/667 (AID 1087); details: higher = more signal;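 also: score merges spot fluorescence at 667nm with spot signal to noise ratio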
[11] = system: PRMT1 (protein arginine N-methyltransferase 1); test: PRMT1 binders on small-molecule microarrays, primary screen, biochemical, small-molecule microarray, 635 nm fluorescence (AID 1088); details: small-molecule microarray binding, higher = more signal;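 also: binding of Prmt1 protein to compounds spotted on small-molecule microarray slides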
[12] = yeast growth modulation, basal conditions, primary screen, YJM789 clinical isolate, OD600, 24 h (AID 1089);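 also: growth of clinical yeast isolate S. cerevisiae YJM 789 seeded 1000 cells per well; test concentration not given here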; details: S. cerevisiae YJM789 growth, higher = more signal, called active from +8 up or from −8 down
[13] = fission yeast growth modulation, primary screen, strain 972, OD600, 24 h, no modulator (AID 1090);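 also: basal condition with compound alone and no growth modifier present; test concentration not given here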; details: S. pombe 972 growth, higher = more signal, called active from +8 up or from −8 down
[14] = S. cerevisiae growth modulation with rapamycin, primary screen, strain BY4716, OD600, 96 h (AID 1091); details: higher = more signal, called active from +8 up or from −8 down; also: test concentration not given here
[15] = target: Torsin-1A-interacting protein 2 (Homo sapiens) (UniProt Q8NFQ8); test: LULL1 binders on small-molecule microarray, primary screen, cell lysate, human LULL1 lysate, 635/667 nm fluorescence (AID 1092); details: hLULL1 lysate binding, 635 nm fluorescence, higher = more signal;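 also: probe is lysate of COS7 cells overexpressing human LULL1; score merges per-feature 667 nm fluorescence with signal-to-noise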
Torsin-1A-interacting protein 2 (Homo sapiens), sequence (Q8NFQ8 whole entry, looked up): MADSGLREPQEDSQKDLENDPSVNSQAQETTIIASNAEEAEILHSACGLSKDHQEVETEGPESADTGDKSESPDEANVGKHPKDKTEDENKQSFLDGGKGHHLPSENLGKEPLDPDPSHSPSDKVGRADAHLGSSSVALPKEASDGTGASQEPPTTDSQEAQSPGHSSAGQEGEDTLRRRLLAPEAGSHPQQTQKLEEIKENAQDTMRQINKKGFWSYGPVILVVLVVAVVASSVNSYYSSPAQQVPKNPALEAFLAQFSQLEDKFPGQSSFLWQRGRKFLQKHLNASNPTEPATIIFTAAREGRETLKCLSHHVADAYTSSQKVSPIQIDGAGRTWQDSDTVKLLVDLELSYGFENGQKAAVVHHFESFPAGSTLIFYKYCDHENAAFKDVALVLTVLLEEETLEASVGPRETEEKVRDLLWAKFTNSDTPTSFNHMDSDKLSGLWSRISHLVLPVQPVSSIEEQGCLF

[16] = E. coli growth modulation, two-sided OD650, primary screen, E. coli filamentation project, strain DRC41, 24 h (AID 1093); details: OD650, 24 h, higher = more signal, called active from +8 up or from −8 down;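 also: MC1000 strain lacking acrAB efflux and sulA so SOS filamentation is blocked; test concentration not given here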
[17] = small-molecule microarray binders of probe aLefty2, primary screen, biochemical, biotinylated probe, 635/667 nm fluorescence (AID 1094); details: higher = more signal;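 also: score merges spot fluorescence near 667 nm with spot signal-to-noise ratio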
[18] = system: Noggin (protein binding on small-molecule microarray); test: Noggin binders on small-molecule microarray, primary screen, biochemical, 635/667 nm fluorescence (AID 1095); details: 635 nm fluorescence, higher = more signal;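 also: score merges 667 nm feature fluorescence with signal to noise over triplicate slides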
[19] = target: Neurogenic locus notch homolog protein 3 (Homo sapiens) (UniProt Q9UM47); test: NOTCH3 binders on small-molecule microarray, primary screen, biochemical, 635/667 nm fluorescence (AID 1096); details: NOTCH3 binding, 635 nm fluorescence, higher = more signal
Neurogenic locus notch homolog protein 3 (Homo sapiens), sequence (Q9UM47 whole entry, looked up): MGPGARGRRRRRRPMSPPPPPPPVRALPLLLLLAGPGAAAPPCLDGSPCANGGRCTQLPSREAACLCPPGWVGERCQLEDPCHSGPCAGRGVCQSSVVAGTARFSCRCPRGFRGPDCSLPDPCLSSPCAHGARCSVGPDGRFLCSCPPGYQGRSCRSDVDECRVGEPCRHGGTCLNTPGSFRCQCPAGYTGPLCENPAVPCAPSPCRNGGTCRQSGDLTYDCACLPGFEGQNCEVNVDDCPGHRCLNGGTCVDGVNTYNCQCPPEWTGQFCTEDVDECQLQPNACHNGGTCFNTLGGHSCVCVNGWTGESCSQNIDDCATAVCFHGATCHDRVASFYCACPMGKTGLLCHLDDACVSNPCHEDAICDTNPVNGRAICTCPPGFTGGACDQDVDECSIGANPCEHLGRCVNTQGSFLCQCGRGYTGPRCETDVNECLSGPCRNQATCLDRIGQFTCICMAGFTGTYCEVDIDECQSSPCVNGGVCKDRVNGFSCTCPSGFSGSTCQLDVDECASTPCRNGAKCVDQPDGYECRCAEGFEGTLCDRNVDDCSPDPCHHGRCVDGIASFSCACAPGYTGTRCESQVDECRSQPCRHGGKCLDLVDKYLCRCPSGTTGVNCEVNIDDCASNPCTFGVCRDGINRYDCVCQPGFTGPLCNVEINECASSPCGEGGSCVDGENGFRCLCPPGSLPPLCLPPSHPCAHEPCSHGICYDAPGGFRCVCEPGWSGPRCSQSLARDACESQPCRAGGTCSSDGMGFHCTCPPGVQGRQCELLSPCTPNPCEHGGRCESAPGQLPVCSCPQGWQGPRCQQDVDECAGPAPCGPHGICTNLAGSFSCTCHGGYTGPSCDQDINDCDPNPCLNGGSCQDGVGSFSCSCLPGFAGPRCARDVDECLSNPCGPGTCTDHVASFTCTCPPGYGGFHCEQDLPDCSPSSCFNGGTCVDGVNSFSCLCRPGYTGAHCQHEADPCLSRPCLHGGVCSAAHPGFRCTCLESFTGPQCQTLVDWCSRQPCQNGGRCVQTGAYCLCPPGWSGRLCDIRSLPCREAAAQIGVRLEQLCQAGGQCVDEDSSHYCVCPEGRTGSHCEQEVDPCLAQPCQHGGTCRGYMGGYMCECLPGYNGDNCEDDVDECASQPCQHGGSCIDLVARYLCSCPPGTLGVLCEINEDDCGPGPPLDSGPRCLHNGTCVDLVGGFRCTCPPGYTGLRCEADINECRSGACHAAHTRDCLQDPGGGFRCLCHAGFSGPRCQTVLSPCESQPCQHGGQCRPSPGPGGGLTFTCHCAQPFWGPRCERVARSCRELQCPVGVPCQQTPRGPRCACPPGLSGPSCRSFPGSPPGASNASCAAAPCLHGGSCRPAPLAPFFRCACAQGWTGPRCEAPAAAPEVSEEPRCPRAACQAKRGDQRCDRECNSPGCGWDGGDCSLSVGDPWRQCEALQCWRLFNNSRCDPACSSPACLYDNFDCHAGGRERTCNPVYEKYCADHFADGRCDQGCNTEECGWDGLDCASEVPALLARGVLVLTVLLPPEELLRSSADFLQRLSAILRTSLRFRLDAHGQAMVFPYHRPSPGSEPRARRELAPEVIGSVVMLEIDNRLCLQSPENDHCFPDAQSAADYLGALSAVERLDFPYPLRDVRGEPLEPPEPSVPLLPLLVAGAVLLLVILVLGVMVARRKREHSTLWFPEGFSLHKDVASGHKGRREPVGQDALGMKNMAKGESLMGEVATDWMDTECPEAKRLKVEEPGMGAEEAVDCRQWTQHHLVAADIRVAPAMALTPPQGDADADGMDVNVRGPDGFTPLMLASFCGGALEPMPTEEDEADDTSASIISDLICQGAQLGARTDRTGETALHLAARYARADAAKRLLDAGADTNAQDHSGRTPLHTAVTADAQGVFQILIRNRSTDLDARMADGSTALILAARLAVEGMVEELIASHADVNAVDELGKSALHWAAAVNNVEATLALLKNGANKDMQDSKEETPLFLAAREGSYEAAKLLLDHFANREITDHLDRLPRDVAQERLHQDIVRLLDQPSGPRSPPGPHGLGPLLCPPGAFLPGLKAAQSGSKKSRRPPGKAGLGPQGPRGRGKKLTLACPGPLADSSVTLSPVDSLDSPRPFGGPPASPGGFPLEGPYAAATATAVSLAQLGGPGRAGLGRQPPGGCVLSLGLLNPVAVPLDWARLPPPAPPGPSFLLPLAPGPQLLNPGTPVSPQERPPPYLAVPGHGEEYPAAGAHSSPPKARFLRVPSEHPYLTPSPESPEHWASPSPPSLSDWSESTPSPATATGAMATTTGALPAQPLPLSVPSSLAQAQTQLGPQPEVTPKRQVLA

[20] = small-molecule microarray binders of probe aEGFR, primary screen, biochemical, biotinylated probe, 635/667 nm fluorescence (AID 1097); details: higher = more signal;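 also: probe is a biotinylated anti-EGFR antibody binding compounds printed on slides; score combines fluorescence near 667 nm and signal to noise of each spot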

Row | SMILES | composite z-score [1] | composite z-score [2] | composite z-score [3] | composite z-score [4] | composite z-score [5] | composite z-score [6] | composite z-score [7] | z-score [8] | composite z-score [9] | composite z-score [10] | composite z-score [11] | z-score [12] | z-score [13] | z-score [14] | composite z-score [15] | z-score [16] | composite z-score [17] | composite z-score [18] | composite z-score [19] | composite z-score [20]
1 | O=C1C2C=CC(C(O)c3ccc(F)cc3)N(Nc3ccccc3)C2C(=O)N1c1ccccc1 (stereo not given) | 0.719 | 0.616 | 0.0332 | 0.407 | 0.314 | 0.828 | 1.14 | -1.65 (inactive) | 0.593 | 0.0053 | 0.435 | 0.874 (inactive) | 1.31 (inactive) | 1.59 (inactive) | 3.15 | -0.754 (inactive) | 0.388 | -1.2 | 0.246 | -0.0111
2 | O=C(OCCF)C1=CCC(c2cccc(Cl)c2)O1 (stereo not given) | -0.422 | 0.0213 | -0.0907 | 0.193 | 0.926 | -0.0442 | 1.03 | -1.68 (inactive) | 0.5 | -0.226 | 0.581 | -3.17 (inactive) | -0.988 (inactive) | 2.82 (inactive) | 0.856 | -0.0288 (inactive) | -0.141 | 0.207 | 0.1 | -0.0121
3 | CCCC[C@@H]1C[C@H]1[C@@H](NC(=O)c1ccc(-c2ccccc2)cc1)c1ccc(-c2ccccc2)cc1 | -0.129 | 0.0257 | 0.702 | 0.711 | 0.286 | 0.0352 | 0.217 | -1.11 (inactive) | 0.0469 | 0.107 | 0.407 | -0.38 (inactive) | -6.62 (inactive) | -2.47 (inactive) | 0.983 | -1.08 (inactive) | -0.0986 | 0.677 | 1 | -0.109
4 | CC(C)CNC(=O)[C@@]1(c2ccc([N+](=O)[O-])cc2)CC(=O)N(CC23CC4CC(CC(C4)C2)C3)[C@@H]1c1ccc(CO)cc1 | 0.158 | 1.83 | 0.0201 | 0.39 | 0.994 | 0.65 | 1.19 | -2.51 (inactive) | -0.0554 | 0.075 | 1.52 | -1.73 (inactive) | -1.1 (inactive) | 0.226 (inactive) | 2.14 | 2.86 (inactive) | 0.0054 | 0.661 | 0.708 | -0.0897
5 | O=C1O[C@H](c2ccccc2)[C@H](c2ccccc2)N2[C@H]1[C@@H](C(=O)Nc1nc3ccccc3s1)[C@]1(C(=O)Nc3ccccc31)[C@H]2c1ccc(O)cc1 | -0.423 | 0.108 | -0.0516 | 0.405 | 1.13 | 1.43 | 1.25 | 0.678 (inactive) | 0.521 | -0.149 | 1.55 | 0.474 (inactive) | -0.0898 (inactive) | 0.677 (inactive) | 2.74 | 0.071 (inactive) | -0.23 | 1.24 | 1.15 | -0.0644
6 | Cc1cc(C)c(C(O)C2C=CC3C(=O)N(c4ccccc4)C(=O)C3N2Nc2ccc(C#N)cc2)c(C)c1 (stereo not given) | 0.624 | 0.36 | 0.111 | 0.783 | 1.58 | 1.74 | 1.15 | -1.08 (inactive) | 1.73 | 0.167 | 1.12 | 0.674 (inactive) | 0.788 (inactive) | 2.16 (inactive) | 3.52 | 0.111 (inactive) | 0.512 | -0.0482 | 1.05 | 0.0905
7 | CC(C)C[C@@H]1NC(=O)[C@H]2C[C@@H](C(=O)NCCCCCCNC(=O)CS)[C@@H](c3cccc(OCCO)c3)N2C1=O | -0.206 | 0.0281 | -0.0493 | 0.43 | 1.39 | 1.24 | 1.32 | -0.154 (inactive) | 0.752 | -0.0645 | 1.4 | -2 (inactive) | 0.251 (inactive) | 0.24 (inactive) | 2.85 | 0.645 (inactive) | -0.108 | 1.7 | 1.04 | 0.0798
8 | O=C1C[C@@](C(=O)NC2CC2)(c2ccc([N+](=O)[O-])cc2)[C@@H](c2ccc(CO)cc2)N1CC12CC3CC(CC(C3)C1)C2 | -0.0569 | -0.121 | -0.0111 | 0.214 | 1.4 | 0.707 | 0.745 | -0.962 (inactive) | 0.424 | -0.136 | 1.27 | -0.632 (inactive) | -1.06 (inactive) | 0.122 (inactive) | 1.61 | 0.587 (inactive) | 0.0469 | 0.883 | 1.14 | -0.0485
9 | CCCN1C(=O)[C@]2(COC(c3ccc(OCCCO)cc3)=N2)Cc2ccccc21 | 0.955 | 0.325 | 0.0092 | 0.251 | 0.419 | 1.41 | 1.18 | -0.0593 (inactive) | 0.486 | 0.0044 | 1.18 | -0.102 (inactive) | -2.37 (inactive) | -1.35 (inactive) | 2.88 | 0.525 (inactive) | 0.303 | 0.134 | 0.112 | -0.0774
10 | [N-]=[N+]=NCc1ccccc1[C@@H]1OC(c2ccc(OCCCO)cc2)=N[C@]1(Cc1ccccc1N=[N+]=[N-])C(=O)NCc1ccccc1 | -0.253 | 0.485 | -0.0287 | 0.272 | 1.15 | 0.612 | 1.05 | -1.66 (inactive) | 0.221 | -0.113 | 1.55 | 1.1 (inactive) | 1.44 (inactive) | 8.41 (active) | 2.45 | -0.911 (inactive) | 0.139 | 0.646 | 1.13 | 0.123
